# PubChem BioAssay
# For part of these data: Entries with a potency or affinity are not part of this list. Calls of active or inactive are those of the source.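 The calls were made as follows, unless noted: active = compound raising the membrane signal above positive-control mean plus 3 SD in both repeats, and a primary screen hit; inactive = the rest.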
# What was measured:
# [1] = test system: TRPC4 beta (transient receptor potential cation channel C4), mouse; assay: TRPC4 cation channel opening, retest – cell-based, Fluo4 calcium, HEK293 TRPC4beta/mu-opioid, duplicates, 10 µM, confirmation (AID 2426;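 active = fluorescence ratio normalized to control raised more than 50% in primary screen plus both repeat runs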); conditions: Fluo4 calcium fluorescence, at 10 µM; stronger effect = higher value
# [2] = test system: transient receptor potential cation channel C4 beta (TRPC4), mouse; assay: TRPC4 cation channel opening, second retest – cell-based, second round, Fluo4, HEK293 TRPC4beta/mu-opioid, 1 µM, confirmation (AID 2461;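 active = primary screen active and over 50% activation in each of two duplicate runs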); conditions: Fluo4 calcium fluorescence, at 1 µM; stronger effect = higher value
# [3] = test system: TRPC4 (transient receptor potential cation channel C4 beta), mouse; assay: potentiation of DAMGO EC20 TRPC4 response – cell-based, second round, Fluo-4, HEK293 TRPC4beta/mu-opioid, 1 µM, confirmation (AID 2554;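 active = primary screen hit whose fluorescence ratio, in both repeats, exceeds the weak agonist control mean by 3 SD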); conditions: DAMGO EC20, Fluo-4 calcium flux, at 1 µM; stronger effect = higher value
# [4] = test system: TRPC4 beta (transient receptor potential cation channel C4), mouse; assay: potentiation of DAMGO EC20 TRPC4 response – cell-based, Fluo-4, HEK293 TRPC4beta/mu-opioid, confirmation (AID 2555;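 active = primary screen hit whose calcium fluorescence ratio, in both repeats, exceeds the weak agonist control mean by 3 SD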); conditions: DAMGO EC20, Fluo-4 calcium flux, at 10 µM; stronger effect = higher value
# [5] = molecular target: Short transient receptor potential channel 4 (Mus musculus) (UniProt Q9QUQ5); assay: blockers of DAMGO-evoked TRPC4 calcium flux – cell-based, Fluo4, HEK293 TRPC4beta/mu-opioid, confirmation (AID 2636;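 active = calcium signal cut by more than 3 SD below the full-agonist control yet still positive, in both repeats and the earlier primary screen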); conditions: at 10 µM; stronger effect = higher value
# [6] = molecular target: Short transient receptor potential channel 4 (Mus musculus) (UniProt Q9QUQ5); assay: blockers of DAMGO-evoked TRPC4 calcium flux – cell-based, second round, Fluo4, HEK293 TRPC4beta/mu-opioid, 1 µM, confirmation (AID 2637;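 active = calcium signal ratio cut to more than 3 SD under the fully stimulated control mean yet still positive, in both repeats and the primary screen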); conditions: at 1 µM; stronger effect = higher value
# [7] = molecular target: Short transient receptor potential channel 4 (Mus musculus) (UniProt Q9QUQ5); assay: calcium entry via TRPC4 opening agents – cell-based, HEK293 TRPC4/mu-opioid, Fluo-4 calcium, dose response (AID 434937;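 active = primary screen activator hit with a dose response curve and TRPC4 channel activation at any tested dose; inactive = no activation, no dose response, or not a primary hit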)
# [8] = molecular target: Short transient receptor potential channel 4 (Mus musculus) (UniProt Q9QUQ5); assay: potentiation of DAMGO-evoked TRPC4 calcium signal – cell-based, HEK293 TRPC4/mu-opioid, Fluo-4 calcium, EC20 DAMGO, dose response (AID 434941;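 active = earlier screen potentiator hit that boosts the TRPC4 ion channel at some dose, with a dose response; inactive = no potentiation, no dose response, or not a prior hit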;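 also: calcium entry triggered by an EC20 dose of DAMGO at the co-expressed mu-opioid receptor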)
# [9] = molecular target: Short transient receptor potential channel 4 (Mus musculus) (UniProt Q9QUQ5); assay: block of DAMGO-driven TRPC4 calcium entry – cell-based, HEK293 TRPC4/mu-opioid, Fluo-4 calcium, dose response (AID 434942;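 active = primary screen inhibitor hit that blocks the TRPC4 channel at some tested dose, yielding a dose curve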)
# [10] = molecular target: Short transient receptor potential channel 6 (Mus musculus) (UniProt Q61143); assay: TRPC6 blockade by TRPC4 inhibitor hits – cell-based, HEK293, membrane potential dye, duplicate, selectivity assay for TRPC4 inhibitor project, confirmation (AID 434948;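 active = active in primary screen and both duplicates, each dropping signal beyond three positive-control SD with fluorescence still positive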); conditions: HEK293 TRPC6, membrane potential dye fluorescence, at 10 µM, stimulated with maximal-effect acetylcholine; stronger effect = higher value
# [11] = molecular target: Short transient receptor potential channel 6 (Mus musculus) (UniProt Q61143); assay: TRPC6 opening by TRPC4 activator hits – cell-based, HEK293, membrane potential dye, duplicate, selectivity assay for TRPC4 activator project, confirmation (AID 434950;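 active = membrane potential signal rise above negative control mean plus 3 SD in both duplicates, also active in the earlier TRPC4 screen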); conditions: HEK293 TRPC6, membrane potential fluorescence, at 10 µM; activation: stronger effect = higher value; outcome: activation
# [12] = molecular target: Short transient receptor potential channel 6 (Mus musculus) (UniProt Q61143); assay: positive modulators of mouse TRPC6 channel – HEK293 cells, membrane potential dye, duplicate, selectivity assay for TRPC4 potentiator project, confirmation (AID 434952); conditions: HEK293 TRPC6, membrane potential dye fluorescence, at 10 µM, maximal acetylcholine added after compound; stronger effect = higher value
# [13] = molecular target: Short transient receptor potential channel 4 (Mus musculus) (UniProt Q9QUQ5); assay: calcium flux activators in TRPC4/5HT1a cells, counter-screen for TRPC4 activator project, cell-based, second counter screen, HEK293 TRPC4/5HT1a, Fluo-4 (AID 434977;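 active = calcium signal rise above buffer-control mean plus 5 SD in both duplicates, and also a hit in the primary screen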); conditions: Fluo-4 calcium flux, at 10 µM; stronger effect = higher value
# [14] = serotonin-gated TRPC4 signal block – cell-based, second counter screen, HEK293 TRPC4/5HT1a, Fluo-4, counter-screen for TRPC4 inhibitor project, confirmation (AID 434978;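 active = primary screen active whose calcium signal fell more than 3 SD beyond the full-serotonin control mean in both duplicate plates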;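 also: serotonin given first at submaximal then at maximal dose after compound preincubation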); conditions: Fluo-4 calcium flux, at 10 µM, serotonin added to trigger calcium flux; stronger effect = higher value
# [15] = test system: TRPC4 (mouse), co-expressed with 5HT1a in HEK293; assay: enhancement of serotonin-evoked TRPC4 response – cell-based, second counter screen, HEK293 TRPC4/5HT1a, Fluo-4, counter-screen for TRPC4 potentiator project, confirmation (AID 434979;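 active = signal rise over 3 SD above mean of control wells given weak agonist, in both repeats and first screen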); conditions: Fluo-4 calcium flux, at 10 µM, serotonin added at its EC20 dose; stronger effect = higher value
# [16] = nonspecific calcium rise without TRPC4 – cell-based, HEK293 mu-opioid receptor line, counter-screen for TRPC4 activator project, confirmation (AID 449723;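 active = hit in primary screen, with calcium signal over 5 SD above buffer well mean in both duplicates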;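 also: counter screen cells carry the mu-opioid receptor alone and lack TRPC4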); conditions: HEK293 mu-opioid cells, Fluo-4 calcium fluorescence, at 10 µM; stronger effect = higher value
# [17] = nonspecific potentiation of DAMGO calcium response – cell-based, HEK293 mu-opioid receptor line, counter-screen for TRPC4 allosteric potentiator project, confirmation (AID 449724;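 active = calcium signal rise more than 3 SD above the low-dose agonist control mean, in both duplicate plates and the primary screen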); conditions: HEK293 mu-opioid receptor cells, Fluo-4 calcium flux, at 10 µM, compound added before EC20 DAMGO stimulus; stronger effect = higher value
# Short transient receptor potential channel 6 (Mus musculus), sequence (Q61143 whole entry, looked up): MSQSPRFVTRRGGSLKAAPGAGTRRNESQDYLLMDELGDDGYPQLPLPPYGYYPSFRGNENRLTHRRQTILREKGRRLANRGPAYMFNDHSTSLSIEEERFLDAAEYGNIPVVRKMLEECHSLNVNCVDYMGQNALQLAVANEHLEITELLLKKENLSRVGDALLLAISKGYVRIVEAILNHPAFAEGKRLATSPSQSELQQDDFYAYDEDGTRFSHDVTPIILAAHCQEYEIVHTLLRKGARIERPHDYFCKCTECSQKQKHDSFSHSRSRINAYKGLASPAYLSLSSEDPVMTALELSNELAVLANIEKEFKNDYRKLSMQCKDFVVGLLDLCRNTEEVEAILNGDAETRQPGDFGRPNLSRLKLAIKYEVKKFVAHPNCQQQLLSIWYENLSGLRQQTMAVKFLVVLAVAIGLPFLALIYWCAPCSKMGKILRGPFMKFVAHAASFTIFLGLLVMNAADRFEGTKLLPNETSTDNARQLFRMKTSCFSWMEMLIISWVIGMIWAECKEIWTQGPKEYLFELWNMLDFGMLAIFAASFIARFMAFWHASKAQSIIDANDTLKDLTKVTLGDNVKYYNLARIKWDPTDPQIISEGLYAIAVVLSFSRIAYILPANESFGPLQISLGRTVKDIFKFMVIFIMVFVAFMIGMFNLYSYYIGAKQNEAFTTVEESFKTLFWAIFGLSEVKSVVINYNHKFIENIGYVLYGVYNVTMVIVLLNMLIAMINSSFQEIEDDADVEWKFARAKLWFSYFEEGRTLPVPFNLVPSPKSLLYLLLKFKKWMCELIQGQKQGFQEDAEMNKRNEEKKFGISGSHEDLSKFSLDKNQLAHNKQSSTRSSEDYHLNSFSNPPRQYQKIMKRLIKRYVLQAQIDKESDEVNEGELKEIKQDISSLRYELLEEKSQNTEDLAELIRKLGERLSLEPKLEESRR
# Short transient receptor potential channel 4 (Mus musculus), sequence (Q9QUQ5 whole entry, looked up): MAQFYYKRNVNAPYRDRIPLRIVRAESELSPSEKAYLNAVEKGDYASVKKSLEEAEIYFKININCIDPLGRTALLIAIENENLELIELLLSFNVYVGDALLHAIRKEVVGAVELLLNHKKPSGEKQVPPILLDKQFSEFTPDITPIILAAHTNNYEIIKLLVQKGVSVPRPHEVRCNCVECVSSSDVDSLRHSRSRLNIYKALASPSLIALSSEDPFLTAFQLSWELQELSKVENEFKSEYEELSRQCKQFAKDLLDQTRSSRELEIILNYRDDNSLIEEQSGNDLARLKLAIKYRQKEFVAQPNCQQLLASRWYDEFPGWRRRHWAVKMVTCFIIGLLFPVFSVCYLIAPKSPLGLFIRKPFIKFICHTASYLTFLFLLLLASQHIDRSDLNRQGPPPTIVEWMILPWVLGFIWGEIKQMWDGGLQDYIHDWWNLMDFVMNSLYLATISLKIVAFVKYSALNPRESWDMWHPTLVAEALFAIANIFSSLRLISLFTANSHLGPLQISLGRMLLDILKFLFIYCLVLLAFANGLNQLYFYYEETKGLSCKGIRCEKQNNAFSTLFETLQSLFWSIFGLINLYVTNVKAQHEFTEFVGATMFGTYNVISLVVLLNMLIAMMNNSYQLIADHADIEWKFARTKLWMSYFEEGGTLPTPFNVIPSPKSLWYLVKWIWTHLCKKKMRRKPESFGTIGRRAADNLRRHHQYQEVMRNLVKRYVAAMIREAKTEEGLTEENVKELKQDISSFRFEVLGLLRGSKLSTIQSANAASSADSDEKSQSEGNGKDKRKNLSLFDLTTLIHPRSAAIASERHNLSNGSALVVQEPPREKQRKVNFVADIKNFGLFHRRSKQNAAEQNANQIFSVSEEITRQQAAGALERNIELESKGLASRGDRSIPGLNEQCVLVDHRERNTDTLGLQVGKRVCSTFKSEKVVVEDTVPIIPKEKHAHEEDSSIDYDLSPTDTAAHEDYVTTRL
smiles,measurement,setting,value
CCOC(=O)C1=C(N)OC2=C(C(=O)CC(C)(C)C2)C1c1ccc(CC)s1 (stereo not given),outcome,[1],inactive
same,outcome,[2],inactive
same,outcome,[3],inactive
same,outcome,[4],inactive
same,outcome,[5],inactive
same,outcome,[6],inactive
same,outcome,[7],inactive
same,outcome,[8],inactive
same,outcome,[9],inactive
same,outcome,[10],inactive
same,outcome,[11],inactive
same,outcome,[12],inactive
same,outcome,[13],inactive
same,outcome,[14],inactive
same,potentiation,[15],27.5% (active)
same,outcome,[16],inactive
same,outcome,[17],inactive
c1ccc(Cn2nnc3cnccc32)cc1,outcome,[1],inactive
same,outcome,[2],inactive
same,outcome,[3],inactive
same,outcome,[4],inactive
same,inhibition,[5],65% (active)
same,outcome,[6],inactive
same,outcome,[7],inactive
same,outcome,[8],inactive
same,outcome,[9],inactive
same,outcome,[10],inactive
same,outcome,[11],inactive
same,outcome,[12],inactive
same,outcome,[13],inactive
same,outcome,[14],inactive
same,outcome,[15],inactive
same,outcome,[16],inactive
same,outcome,[17],inactive
CCOC(=O)C1NN=C(C(=O)c2ccccc2)C1c1ccc(Cl)cc1 (stereo not given),outcome,[1],inactive
same,outcome,[2],inactive
same,outcome,[3],inactive
same,outcome,[4],inactive
same,outcome,[5],inactive
same,outcome,[6],inactive
same,outcome,[7],inactive
same,outcome,[8],inactive
same,outcome,[9],inactive
same,outcome,[10],inactive
same,outcome,[11],inactive
same,outcome,[12],inactive
same,outcome,[13],inactive
same,outcome,[14],inactive
same,outcome,[15],inactive
same,outcome,[16],inactive
same,outcome,[17],inactive
C=CCc1cc(Cl)ccc1OCCCn1ccnc1,outcome,[1],inactive
same,outcome,[2],inactive
same,potentiation,[3],9% (active)
same,outcome,[4],inactive
same,outcome,[5],inactive
same,outcome,[6],inactive
same,outcome,[7],inactive
same,outcome,[8],inactive
same,outcome,[9],inactive
same,outcome,[10],inactive
same,outcome,[11],inactive
same,outcome,[12],inactive
same,outcome,[13],inactive
same,outcome,[14],inactive
same,outcome,[15],inactive
same,outcome,[16],inactive
same,outcome,[17],inactive
Cc1cc(OCCN2CCCCC2)nc2ccccc12,outcome,[1],inactive
same,outcome,[2],inactive
same,outcome,[3],inactive
same,outcome,[4],inactive
same,outcome,[5],inactive
same,outcome,[6],inactive
same,outcome,[7],inactive
same,outcome,[8],inactive
same,outcome,[9],inactive
same,outcome,[10],inactive
same,outcome,[11],inactive
same,outcome,[12],inactive
same,outcome,[13],inactive
same,outcome,[14],inactive
same,potentiation,[15],13.7% (active)
same,outcome,[16],inactive
same,outcome,[17],inactive
CCOc1ccc(-n2c(C)cc(/C=C3/C(=N)N4C(=NC3=O)SN=C4S(C)(=O)=O)c2C)cc1,outcome,[1],inactive
same,outcome,[2],inactive
same,outcome,[3],inactive
same,outcome,[4],inactive
same,outcome,[5],inactive
same,outcome,[6],inactive
same,outcome,[7],inactive
same,outcome,[8],inactive
same,outcome,[9],inactive
same,outcome,[10],inactive
same,outcome,[11],inactive
same,outcome,[12],inactive
same,outcome,[13],inactive
same,outcome,[14],inactive
same,outcome,[15],inactive
same,outcome,[16],inactive
same,outcome,[17],inactive
Cc1[nH]c2ccccc2c1C(=O)CN1C(=O)NC(C)(c2ccc(Cl)cc2Cl)C1=O (stereo not given),outcome,[1],inactive
same,outcome,[2],inactive
same,outcome,[3],inactive
same,potentiation,[4],21% (active)
same,outcome,[5],inactive
same,outcome,[6],inactive
same,outcome,[7],inactive
same,outcome,[8],inactive
same,outcome,[9],inactive
same,outcome,[10],inactive
same,outcome,[11],inactive
same,outcome,[12],inactive
same,outcome,[13],inactive
same,outcome,[14],inactive
same,potentiation,[15],37.7% (active)
same,outcome,[16],inactive
same,outcome,[17],inactive
COc1ccc(OC)c(NC(=O)COC(=O)Cc2ccc(-c3ccccc3)cc2)c1,outcome,[1],inactive
same,outcome,[2],inactive
same,outcome,[3],inactive
same,outcome,[4],inactive
same,outcome,[5],inactive
same,outcome,[6],inactive
same,outcome,[7],inactive
same,outcome,[8],inactive
same,outcome,[9],inactive
same,outcome,[10],inactive
same,outcome,[11],inactive
same,outcome,[12],inactive
same,outcome,[13],inactive
same,outcome,[14],inactive
same,potentiation,[15],31.8% (active)
same,outcome,[16],inactive
same,outcome,[17],inactive
CCc1nc2ccccc2n1Cc1ccccc1F,outcome,[1],inactive
same,outcome,[2],inactive
same,outcome,[3],inactive
same,outcome,[4],inactive
same,outcome,[5],inactive
same,outcome,[6],inactive
same,outcome,[7],inactive
same,outcome,[8],inactive
same,outcome,[9],inactive
same,outcome,[10],inactive
same,outcome,[11],inactive
same,outcome,[12],inactive
same,outcome,[13],inactive
same,outcome,[14],inactive
same,outcome,[15],inactive
same,outcome,[16],inactive
same,outcome,[17],inactive
CCCCN(C)CCNC(=S)Nc1ccc2nc(N3CCN(CC)CC3)cc(C)c2c1,outcome,[1],inactive
same,outcome,[2],inactive
same,potentiation,[3],11% (active)
same,outcome,[4],inactive
same,outcome,[5],inactive
same,outcome,[6],inactive
same,outcome,[7],inactive
same,outcome,[8],inactive
same,outcome,[9],inactive
same,outcome,[10],inactive
same,outcome,[11],inactive
same,outcome,[12],inactive
same,outcome,[13],inactive
same,outcome,[14],inactive
same,potentiation,[15],18% (active)
same,outcome,[16],inactive
same,outcome,[17],inactive
Cc1[nH]nc(-c2ccc(O)cc2O)c1-c1nc2ccccc2s1,outcome,[1],inactive
same,outcome,[2],inactive
same,outcome,[3],inactive
same,outcome,[4],inactive
same,outcome,[5],inactive
same,outcome,[6],inactive
same,outcome,[7],inactive
same,outcome,[8],inactive
same,outcome,[9],inactive
same,outcome,[10],inactive
same,outcome,[11],inactive
same,outcome,[12],inactive
same,outcome,[13],inactive
same,outcome,[14],inactive
same,outcome,[15],inactive
same,outcome,[16],inactive
same,outcome,[17],inactive
O=C(OCCCCN1C(=O)c2ccccc2C1=O)c1ccc(S(=O)(=O)N2CCCC2)cc1,outcome,[1],inactive
same,outcome,[2],inactive
same,outcome,[3],inactive
same,outcome,[4],inactive
same,outcome,[5],inactive
same,outcome,[6],inactive
same,outcome,[7],inactive
same,outcome,[8],inactive
same,outcome,[9],inactive
same,outcome,[10],inactive
same,outcome,[11],inactive
same,outcome,[12],inactive
same,outcome,[13],inactive
same,outcome,[14],inactive
same,outcome,[15],inactive
same,outcome,[16],inactive
same,outcome,[17],inactive
NC(=S)N/N=C1/CCSc2ccc3ccccc3c21,outcome,[1],inactive
same,outcome,[2],inactive
same,outcome,[3],inactive
same,potentiation,[4],25% (active)
same,outcome,[5],inactive
same,outcome,[6],inactive
same,outcome,[7],inactive
same,outcome,[8],inactive
same,outcome,[9],inactive
same,outcome,[10],inactive
same,outcome,[11],inactive
same,outcome,[12],inactive
same,outcome,[13],inactive
same,outcome,[14],inactive
same,potentiation,[15],18.7% (active)
same,outcome,[16],inactive
same,outcome,[17],inactive
CC(C)(C)NC(=S)N/N=C\c1ccc(-c2ccc([N+](=O)[O-])cc2)o1,outcome,[1],inactive
same,outcome,[2],inactive
same,outcome,[3],inactive
same,outcome,[4],inactive
same,outcome,[5],inactive
same,outcome,[6],inactive
same,outcome,[7],inactive
same,outcome,[8],inactive
same,outcome,[9],inactive
same,outcome,[10],inactive
same,outcome,[11],inactive
same,"potentiation, percent of control",[12],142% (active)
same,outcome,[13],inactive
same,outcome,[14],inactive
same,potentiation,[15],15.4% (active)
same,outcome,[16],inactive
same,outcome,[17],inactive
Cn1c(=O)c2c(nc(SCCN3CCCCC3)n2Cc2ccccc2)n(C)c1=O,outcome,[1],inactive
same,outcome,[2],inactive
same,outcome,[3],inactive
same,potentiation,[4],36% (active)
same,outcome,[5],inactive
same,outcome,[6],inactive
same,outcome,[7],inactive
same,outcome,[8],inactive
same,outcome,[9],inactive
same,outcome,[10],inactive
same,outcome,[11],inactive
same,outcome,[12],inactive
same,outcome,[13],inactive
same,outcome,[14],inactive
same,potentiation,[15],50.5% (active)
same,outcome,[16],inactive
same,outcome,[17],inactive
